Source: PubChem
HTT cytoprotect = protects HTT-Q103 PC12 cells, measured by ATP; Potency, µM (doses to about 56.4 µM), inactives show cytoprotection (ATP increase), hits mostly activators; PC12 HTT-Q103 induced, cytoprotection, ATP luminescence, 40 h; 230,000 compounds, 0.14% hits; also: potency is read from the fitted curve at half-maximal effect; % of control where 0% means no effect; nearly all actives have a fitted effect of over 45% in size
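Cells were plated at 1500 per well in phenol red-free DMEM with 5% equine and 5% calf serum. Tebufenozide (100 nM final) and compounds were added, then ATPlite reagent, and luminescence was read.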
HPGD block = blocks human HPGD enzyme activity; P15428; purified HPGD, NADH fluorescence kinetic, PGE2 substrate; Potency, µM, inactives show at the top dose activity change, negative = inhibition, hits mostly inhibitors; 150,000 compounds, 4.3% hits; AID 894; active = well fitted inhibition curve with a large enough effect, not every such curve was filed as active; inconclusive = small, poorly fitted or top-dose-only effect, or another doubt; inactive = no such curve, though single readings can be large or run the other way; also: potency is read from the fitted curve at half-maximal effect; % is scaled to controls: 0 for no effect and ±100 for the full control effect
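NADH formation kinetics: reaction with 30 uM PGE2 and 1 mM NAD+ (final), 20 nM enzyme, Tris-HCl pH 8 with Tween 20, after 15 min compound preincubation at room temperature. Fluorescence change, last versus first of five reads.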
HttQ103 aggreg = mutant huntingtin aggregation inhibition. PC12 HttQ103-GFP aggregates, Acumen cytometry, 40 h. Potency, µM (highest dose often 46.1 µM), without a hit: at the highest dose activity change, negative = inhibition, hits mostly inhibitors. 220,000 compounds, 1.1% hits. AID 1688; also: potency is read from the fitted curve at half-maximal effect; % is scaled to controls: 0 for no effect and ±100 for the full control effect; nearly all actives have a fitted effect of over 60% in size
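Aggregate formation scored by laser-scanning cytometer (488 excitation, 500–530 emission) in lysed PC12 cells expressing Q103-GFP after 100 nM tebufenozide induction; library tested in dose series, with ATPLite reagent added in the multiplex.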
PNC assembly inh = perinucleolar compartment assembly inhibition; PC3M PTB-GFP, PNC prevalence imaging, 16 h; active compounds read low; activity change (PNC), negative = inhibition, % at 10 µM; 140,000 compounds, 3.1% hits; AID 2417;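 active = readout at or below -70, meaning at least 70% loss of cells showing the perinucleolar compartment, a nuclear body marking cancer cells; inconclusive = readout between -30 and a set limit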;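 also: plate controls were DMSO wells for no effect and camptothecin positive control wells for full effect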
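Compounds are pinned in duplicate onto adhered PC3M cells stably expressing GFP-tagged PTB and incubated 16 h at 37 C. Cells are then fixed, nuclei stained with Hoechst, and PNC-positive cells counted.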
ALDH1A1 inh = inhibitors of human aldehyde dehydrogenase 1A1; P00352; Purified ALDH1A1, NADH fluorescence, propionaldehyde substrate; Potency, µM (highest dose often 75.3 µM), inactives show at the highest dose activity, negative = inhibition, hits mostly inhibitors; 220,000 compounds, 7.3% hits; AID 1030; active = well fitted inhibition curve with a large enough effect, not every such curve was filed as active; inconclusive = small, poorly fitted or top-dose-only effect, or another doubt; inactive = no such curve, though single readings can be large or run the other way;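 also: potency is read from the fitted curve at half-maximal effect; plate controls were no enzyme wells and a reference inhibitor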
Target sequence (P00352 whole entry, looked up): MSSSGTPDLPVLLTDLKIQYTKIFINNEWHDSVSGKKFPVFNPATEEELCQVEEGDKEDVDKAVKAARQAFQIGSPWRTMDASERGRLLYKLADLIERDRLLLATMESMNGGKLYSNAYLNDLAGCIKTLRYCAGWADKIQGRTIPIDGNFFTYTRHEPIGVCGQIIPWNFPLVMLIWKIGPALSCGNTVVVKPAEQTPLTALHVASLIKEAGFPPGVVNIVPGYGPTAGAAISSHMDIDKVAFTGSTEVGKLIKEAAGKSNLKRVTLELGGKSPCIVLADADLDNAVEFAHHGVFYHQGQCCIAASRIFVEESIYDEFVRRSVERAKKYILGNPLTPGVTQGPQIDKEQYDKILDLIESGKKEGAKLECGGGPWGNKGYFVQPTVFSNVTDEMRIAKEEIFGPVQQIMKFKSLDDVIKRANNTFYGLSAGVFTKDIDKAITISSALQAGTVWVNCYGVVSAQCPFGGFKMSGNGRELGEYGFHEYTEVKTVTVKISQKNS
CBFb RUNX1 block = blocks binding between human CBF-beta and RUNX1; Q01196+Q13951; AlphaScreen CBFb-His/RUNX1-biotin binding, biochemical; Potency, µM (series often up to 59.8 µM), without a hit: top-dose activity, negative = inhibition, usual class: inhibitors; 230,000 tested, under 10 active; AID 1477; also: % of control where 0% means no effect
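CBFb-His/RUNX1-biotin, 30 nM each, preincubated 20 min RT; compound 15 min RT; Ni + streptavidin beads 50 ng each, 90 min RT; AlphaScreen read.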
Numbers without * were called inactive; i = inactive; ? = inconclusive; / = no result given; [ ] = dose if it differs, or a comment. An excerpt weighted towards active compounds, which were near 11% of everything screened. Unless noted, calls follow the shape of the dose curve; as a rule, active = well fitted curve in the direction sought with a large enough effect; inconclusive = small, poorly fitted or top-dose-only effect, or another doubt; inactive = no such curve, though single readings can be large; an effect the other way counts as inactive or inconclusive.

SMILES | HTT cytoprotect | HPGD block | HttQ103 aggreg | PNC assembly inh | ALDH1A1 inh | CBFb RUNX1 block
COC(=O)[C@H](Cc1ccccc1)NC(=O)O[C@@H]1C(=O)c2cc(OC)ccc2O[C@H]1c1cccc(OC)c1 | -0.5% | -19.6% | / | / | 20µM* | ?
Cc1onc(-c2ccccc2Cl)c1C(=O)Nc1ccc(-c2nnc3n2CCCCC3)cc1 | -5.9% | 15.8µM* | -15.5% | ? | -5.6% | -5.0%
O=S(Cc1ccc(Br)cc1)Cc1nnc(SCc2c(Cl)cccc2Cl)n1-c1ccccc1 (configuration not stated) | ? | -14.8% | 22.4µM* | -29.8 | 2.4% | -6.6%
CCOC(=O)c1cc(C#N)c(SCC(=O)c2cc(C#N)c(SC)nc2C)[nH]c1=O | -18.7%[10 µM] | 1.41µM* | 27.0% | 24.5 | 1.26µM* | 5.2%
Cc1ccccc1C(=O)NC1CCN(CC(=O)Nc2ccc3c(c2)OCCO3)CC1 | 2.2% | / | -20.3% | / | 3.2% | -5.1%
O=C(CN1CC(=O)Nc2ccccc21)Nc1ccc(F)c(F)c1 | -32.1% | / | 16.3% | / | 6.31µM* | 1.4%
O=C(CSc1nnc2c(n1)[nH]c1ccccc12)Nc1ccc(N2CCOCC2)cc1 | -7.5%[10 µM] | / | -7.2%[9.22 µM] | / | 22.4µM* | ?
O=C(O)CC1(CC(=O)Nc2ccc3ccccc3c2)CCCCC1 | -4.6% | 3.98µM* | 10.9% | -1.1 | ? | 4.5%
COc1ccc(C(=O)N(Cc2ccco2)C(C(=O)NC2CCCC2)c2ccc(O)cc2)cc1OC (configuration not stated) | -23.3%[10 µM] | -6.5% | -8.0% | 10.4 | 22.4µM* | -3.3%
CC1C/C(=N/NC(=O)c2ccc(CSc3nc4ccccc4[nH]3)cc2)CC(C)(C)C1 (configuration not stated) | 3.1%[10 µM] | -29.3% | -4.4% | 28.0 | 25.1µM* | 3.2%
NCC(=O)NC1(C(=O)O)CCCC1 | 0.0%[10 µM] | -2.5% | / | / | -2.5%[13.5 µM] | /
CCN(c1ccccc1)S(=O)(=O)c1ccc(C(=O)Oc2ccc(C(C)=O)cc2)cc1 | -21.8%[10 µM] | -6.1% | -1.7% | 19.9 | 0.4% | -0.7%
COCCn1c(=O)c(-c2ccc(F)cc2)nc2cnc(Nc3cccc(OC)c3)nc21 | 2.8% | / | / | / | 13.9% | /
O=C(COc1ccccc1)N(Cc1ccco1)C1CCS(=O)(=O)C1 (configuration not stated) | -2.0%[0.074 µM] | -11.0% | 7.2% | -3.9 | 22.4µM* | 14.4%
CN(C)c1ccc(C(CNC(=O)c2ccccc2Br)c2c[nH]c3ccccc23)cc1 (configuration not stated) | 13.3%[10 µM] | -5.7% | -1.8% | -20.3 | 7.94µM* | -4.9%
CCOC(=O)c1c(NC(=O)CSc2nnc(-c3ccccc3)o2)sc(C(C)=O)c1C | 3.7% | 17.8µM* | 1.0% | -20.1 | ? | -5.8%
O=C(O)c1cccc(NC(=S)NC(NC(=O)c2cccc([N+](=O)[O-])c2)C(Cl)(Cl)Cl)c1 (configuration not stated) | 0.7%[10 µM] | / | 15.5%[9.22 µM] | / | / | 0.8%
CCOC(=O)c1sc(NC(=O)CSc2nncs2)c(C(=O)OCC)c1C | -17.9% | 28.2µM* | 14.9% | 8.5 | ? | -0.9%
N[C@@H](Cc1ccc(O)c(O)c1)C(=O)O | -9.1%[40.3 µM] | -17.2% | / | / | -5.3%[20.9 µM] | ?
CN(C)Cc1ccccc1-c1cc(NC2CC2)ncn1 | 8.5% | -6.9% | / | / | -3.0% | /
C=C1C(=O)OC2CC1C(OC(C)=O)CC(C)=CCCC(C)=CCC[C@@]2(C)O (some centres not stated) | / | -5.5% | / | / | ? | 17.1%
CCCOC(=S)Nc1ccccc1 | -0.3% | 22.4µM* | 6.3%[9.22 µM] | -0.6 | 11.8% | -0.1%
COc1cc2nc(Cl)nc(N3CCN(C)CC3)c2cc1OC | 7.6% | / | 3.7% | / | -8.9% | 4.3%
C=CCNC(=O)COC(=O)COc1ccc(Cl)cc1 | -14.5% | / | -7.3% | / | 5.1% | ?
O=C(CSc1nnc(-c2cccnc2)n1C1CCCCC1)NC1CCCCC1 | -17.6%[10 µM] | -18.8% | -3.1% | 16.8 | 0.6% | 9.2%
COc1ccc(CCC(=O)Nc2ccc(C)c([N+](=O)[O-])c2)cc1 | 10.2%[10 µM] | 12.6µM* | 6.9% | ? | 10µM* | -0.6%
